In all, about 400,000 compounds went through this assay and about 2,100 (0.53%) were called active. Not shown: some 14% with an inconclusive outcome. The rule behind the calls is not given here. What follows is part of a selection rich in actives, with near analogues and random picks from the rest.

For the assay, the target named is Ataxin-2 (Homo sapiens) (UniProt Q99700). Kind of assay: qHTS for Inhibitors of ATXN expression. In kind it is functional.
Chain of Ataxin-2 (Homo sapiens) (Q99700 whole entry): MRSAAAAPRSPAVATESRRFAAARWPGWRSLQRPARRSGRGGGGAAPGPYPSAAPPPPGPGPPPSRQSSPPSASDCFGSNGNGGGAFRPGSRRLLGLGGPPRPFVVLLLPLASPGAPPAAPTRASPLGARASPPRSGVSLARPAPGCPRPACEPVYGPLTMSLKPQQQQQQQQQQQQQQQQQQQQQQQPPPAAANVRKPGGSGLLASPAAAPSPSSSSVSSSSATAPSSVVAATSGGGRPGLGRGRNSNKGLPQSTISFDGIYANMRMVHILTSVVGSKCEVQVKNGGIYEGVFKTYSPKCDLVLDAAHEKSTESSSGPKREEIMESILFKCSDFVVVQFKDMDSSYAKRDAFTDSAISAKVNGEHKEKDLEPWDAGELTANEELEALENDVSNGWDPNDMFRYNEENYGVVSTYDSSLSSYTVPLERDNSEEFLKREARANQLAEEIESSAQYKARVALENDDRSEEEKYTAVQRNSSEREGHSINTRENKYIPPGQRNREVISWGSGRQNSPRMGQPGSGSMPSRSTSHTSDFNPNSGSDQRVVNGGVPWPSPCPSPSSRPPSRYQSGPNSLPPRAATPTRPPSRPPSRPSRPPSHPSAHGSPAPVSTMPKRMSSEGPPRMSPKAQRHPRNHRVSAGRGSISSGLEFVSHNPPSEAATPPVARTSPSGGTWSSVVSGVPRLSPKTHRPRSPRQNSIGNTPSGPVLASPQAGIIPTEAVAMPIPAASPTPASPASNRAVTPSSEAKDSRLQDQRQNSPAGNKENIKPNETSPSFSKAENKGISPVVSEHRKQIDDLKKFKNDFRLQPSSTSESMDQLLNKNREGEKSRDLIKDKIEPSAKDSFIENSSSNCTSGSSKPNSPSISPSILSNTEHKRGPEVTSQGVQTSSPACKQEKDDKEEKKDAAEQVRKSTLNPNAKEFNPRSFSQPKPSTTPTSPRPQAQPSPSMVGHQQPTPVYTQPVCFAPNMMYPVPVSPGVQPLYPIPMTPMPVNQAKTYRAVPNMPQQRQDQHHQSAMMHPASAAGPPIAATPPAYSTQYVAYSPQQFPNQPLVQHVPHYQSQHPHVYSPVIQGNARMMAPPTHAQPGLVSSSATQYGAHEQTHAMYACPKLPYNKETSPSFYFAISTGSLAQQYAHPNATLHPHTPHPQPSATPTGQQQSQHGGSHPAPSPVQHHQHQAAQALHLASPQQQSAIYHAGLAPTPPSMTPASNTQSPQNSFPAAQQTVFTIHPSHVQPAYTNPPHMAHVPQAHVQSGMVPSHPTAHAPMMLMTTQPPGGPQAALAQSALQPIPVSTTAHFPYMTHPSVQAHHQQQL
`Cc1cnc(C(=O)NC(C)CCc2ccccc2)cn1` (centres undefined): the Potency result was “inactive”.
Then `COc1cccc(/C=C2\SC(=S)N(CCC(=O)NNC(=O)c3ccccc3OC)C2=O)c1`, with “inactive”.
As for `O=[N+]([O-])c1cc(C(F)(F)F)cc([N+](=O)[O-])c1NCCN=C(S)Nc1ccc(Cl)c(Cl)c1`, the figure is 39.8 µM (active); as for `O=C(CN1C(=O)/C(=C\c2ccccc2Cl)Oc2ccccc21)NCc1cccnc1`, “inactive”.
As to `Cc1cc(O)c(C(=O)/C=C/c2ccc(Cl)cc2)c(=O)o1`, the Potency entry was “inactive”.
As to `CCOC(CN=c1nc(N(C)C)ss1)OCC`, the Potency was 29.9 µM (active).
As for `COCCNC(=O)/C(C#N)=C/c1c(N2CCN(C)CC2)nc2c(C)cccn2c1=O`, the entry is “inactive”; as for `O=C(Cn1ncc(Cl)c(Cl)c1=O)N1CCN(S(=O)(=O)c2ccc3ccccc3c2)CC1`, 35.5 µM (active); as for `CCCNC(=O)Cn1c(=O)/c(=C\c2ccc(-c3ccc([N+](=O)[O-])cc3)o2)s/c1=C\C(=O)C(C)(C)C`, “inactive”.
As for `O=S(=O)(Nc1nc2ccccc2nc1Cl)c1ccc(Cl)cc1`, the entry is “inactive”; as for `OC(CN1CCOCC1)(c1ccccc1)c1ccccn1` (centres undefined), “inactive”.
Then `Cc1c(CCC(=O)NCCCN2CCCC2=O)c(=O)oc2cc(O)ccc12`, with “inactive”; and `CCN(CC)c1ccc2cc(C(N)=O)c(=N)oc2c1`, with “inactive”.
With `C=CCN1C(=O)/C(=C/c2ccc(O)cc2)S/C1=N/c1nccs1`, the Potency result was “inactive”.
Then `O=c1c2cc(N3CCOCC3)ccc2[nH]c(=S)n1CCc1ccccc1`, with “inactive”; and `COc1ccc(CNC[C@@H](CCCCN(C)Cc2ccc(OC)cc2)N2C[C@H](c3ccccc3)N(CCc3ccc(Cl)c(Cl)c3)C(=O)C2=O)cc1`, with 25.1 µM (active); and `O=C1NC(Cc2ccc(O)cc2)c2nc3cc(F)c(F)cc3c(=O)n2-c2cc3ccccc3cc21` (centres undefined), with 35.5 µM (active).
Then `Cc1cc2[nH]c3c(c[n+](C)c4ccccc34)c2cc1C`, with 31.6 µM (active); and `COc1ccccc1-c1c(C#N)c(N)nc2c1CCC2`, with “inactive”; and `Cc1c(-c2ccc(Cl)cc2)c(=O)oc2c(CN3CCCC3)c(O)ccc12`, with “inactive”.
Turning to `COc1ccc(-n2c(=O)c3ccccc3n(CC(=O)Nc3cccc(OC)c3)c2=O)cc1`, the Potency was 39.8 µM (active).
As for `CCOc1ccccc1N(C(C)=O)S(=O)(=O)c1ccc(Cl)cc1`, the entry is “inactive”; as for `COc1cc(OC)c2c(OC)cccc2n1`, “inactive”; as for `COc1ccccc1C(=O)Nc1cccc(N2CCC(NCc3cnn(-c4ccccc4)n3)CC2)c1`, 28.2 µM (active).
For the compound `N#Cc1ncc(Cc2ccccc2)nc1C#N`, the Potency was 39.8 µM (active).
As for `CCOc1ccc2nc(NCCNC(=O)c3cc(OC)c(OC)c(OC)c3)c(C#N)cc2c1`, the entry is “inactive”; as for `O=C1N=C(Nc2nc3ccccc3[nH]2)c2ccccc21`, “inactive”; as for `Cn1c2nc(=O)[nH]c(=O)c-2cc2ccccc21`, “inactive”.
As to `COc1cccc2c1C(=O)c1c(O)c3c(c(O)c1C2=O)C[C@](O)(C(=O)CO)C[C@H]3O[C@@H]1C[C@H](N)[C@H](O)[C@H](C)O1`, the Potency was 0.794 µM (active).
As for `O=C(CNC(=O)c1ccccc1F)NCc1ccccn1`, the entry is “inactive”; as for `c1cc2c3c(cccc3c1)NC1(CCC3(CC1)Nc1cccc4cccc(c14)N3)N2`, 35.5 µM (active); as for `Oc1ccc(/C=C/c2ccnc3ccccc23)cc1`, “inactive”.
Then `CCc1ccc([C@@H]2CC=C(C(=O)O)[C@H](c3ccc(C(C)(C)C)cc3)N2S(=O)(=O)c2ccc(C)cc2)cc1`, with 35.5 µM (active); and `COCCCNc1c(O)nc2cccc3c2c1-c1ccccc1C3=O`, with “inactive”; and `COc1cc(CO)c(Br)cc1OCC(N)=O`, with “inactive”.
As for `COC(=O)c1sc2nc3c(cc2c1N)CCCC3`, the entry is “inactive”; as for `COc1ccccc1-n1c([S-])c(C(=O)Nc2ccccc2C(F)(F)F)[n+]2ccc(C(=O)NCCO)cc12`, “inactive”; as for `Cc1c(Cc2ccccc2)c(=O)oc2c(CN(C)C)c(O)c(Cl)cc12`, “inactive”.
For `CC(=O)N(Cc1ccccc1)c1ncc2c(n1)c(=O)c(C#N)c1ccccn12`, the Potency entry was “inactive”.
Then `CC(C)(C)c1cc(CP(=O)(c2ccccc2)c2ccccc2)cc(C(C)(C)C)c1O`, with “inactive”; and `Cc1ccc(Cn2c(C(=O)O)c(CNCc3ccc(C)o3)c3ccc(C)cc32)cc1`, with 35.5 µM (active); and `C=CC(=O)/N=c1\sc2ccccc2n1-c1ccccc1`, with 37.7 µM (active).
Then `CCCOc1cccc(C2c3c(oc4ccc(F)cc4c3=O)C(=O)N2CCCN2CCOCC2)c1` (centres undefined), with “inactive”.
As for `CCSc1nnc(NC(=O)CN2C(=O)C3CC=CCC3C2=O)s1` (centres undefined), the entry is “inactive”.
As for `CSc1ccccc1NC(=O)c1cc(CC(C)C)on1`, the Potency entry is “inactive”.
Consider `COc1ccc(CC(=O)Nc2ccc3nc(Nc4cccc(Cl)c4)cc(C)c3c2)cc1OC`, for which the Potency entry is “inactive”.
On to `Cc1ccc(Nc2nc(Cl)c(C=O)s2)cc1Cl`, for which the Potency entry is “inactive”.
As for `CCN(CC)c1nc2ccccc2nc1C(C#N)C(=O)NCCc1ccccc1` (centres undefined), the entry is “inactive”; as for `CCc1nc2ccc(C(=O)Nc3nnc(C)s3)cc2nc1CC`, “inactive”.
As for `CCOc1ccccc1NC(=O)/C=C/C(N)=O`, the figure is 39.8 µM (active); as for `Cc1ccsc1/C=C1\Oc2cc(O)ccc2C1=O`, “inactive”.
As for `Cc1ccc(-c2nc3cnccn3c2Nc2c(C)cccc2C)o1`, the entry is “inactive”; as for `CC(=O)Nc1cc[n+](CC(=O)c2cccc([N+](=O)[O-])c2)cc1`, “inactive”; as for `CC(C)N1CCC(N2CCN(Cc3cccc4nonc34)CC2CCO)CC1` (centres undefined), “inactive”.
Regarding `Cc1ccc(/C=N/NC(=O)c2cc3c(s2)CCCC3)o1`, the Potency entry is “inactive”.
As for `COC(=O)c1ccc(COc2ccc(C(C)(C)C)cc2)o1`, the entry is “inactive”.
Then `CC(C)c1ccc(-n2nc3ccc(N)cc3n2)cc1`, with “inactive”; and `CCCc1ccc(C2C3=C(CC(C)(C)CC3=O)N=C3C2=C(O)c2ccccc23)cc1` (centres undefined), with 20 µM (active); and `Cc1sc2ncn(CC(=O)NCC3COc4ccccc4O3)c(=O)c2c1S(=O)(=O)N1CCCCC1` (centres undefined), with “inactive”.
Take `C=CC[C@@H](CC(=O)N(CCO)Cc1ccccc1)C(=O)N[C@H](COC(=O)[C@@H](CC=C)Cc1ccc(F)cc1)Cc1ccccc1`: the Potency is 28.2 µM (active).
With `Cc1ccc(CSc2nc3ccccc3c(=O)n2C)cc1`, the Potency result was “inactive”.
As to `c1ccc(COc2ncnc3c2ncn3CCCNC2CCN(Cc3ccccc3)CC2)cc1`, the Potency is 39.8 µM (active).
Then `Cc1ccc(-c2csc3ncnc(Sc4nnc(CN5CCCCCC5=O)o4)c23)cc1`, with 39.8 µM (active); and `Cc1ccc(CCNC(=O)c2cc(S(=O)(=O)N3CCOCC3)cn2C)cc1`, with “inactive”.
Regarding `O=C(NCc1ccco1)c1cc2ccc(O)cc2oc1=O`, the Potency entry was “inactive”.
As for `CCCCCc1c(-c2ccccc2OC)ncn1CCc1ccccc1OC`, the figure is 31.6 µM (active); as for `O=C1c2cccc3c(N4CCCCC4)ccc(c23)C(=O)N1c1cccc(O)c1`, “inactive”.
In the case of `Cc1ccc(Sc2nc3ccc(C)cn3c(=O)c2/C=N/O)cc1`, the Potency result was “inactive”.
On to `O=C(CN1C(=O)c2cccc3cccc1c23)NC1CCCC1`, for which the Potency entry was “inactive”.
As for `CCCN(CCC)S(=O)(=O)c1ccc(C(=O)Nc2sc3c(c2C(=O)OC)CCN(CC)C3)cc1`, the entry is “inactive”; as for `O=C(NC(=O)c1ccccc1Cl)C(=O)Nc1ccc(Cl)cc1`, “inactive”; as for `CCc1nc2ccc(C(=O)Nc3ccc(OC)c(OC)c3)cn2c1N(C)CCC(C)C`, 31.6 µM (active).
Then `COc1ccc(CCn2c(=S)[nH]c3cc(C(=O)N4CCOCC4)ccc3c2=O)cc1OC`, with “inactive”.
Then `O=C(Cc1csc(Nc2nc(S)nc3ccccc23)n1)N1CCN(c2cccc(Cl)c2)CC1`, with “inactive”; and `CC(C)(C)OC(=O)N[C@@H](Cc1ccccc1)c1nnc(S(=O)(=O)Cc2cccc(F)c2)o1`, with 31.6 µM (active); and `O=C(NC1CC1)c1cccc2c1C(=O)c1ccc(N3CCC(Cc4ccccc4)CC3)cc1S2(=O)=O`, with “inactive”.
With `COc1ccccc1CCn1c(N)c(C#N)c2nc3ccccc3nc21`, the Potency entry was “inactive”.
Then `COc1ccc(Nc2cnn(-c3nc4ccccc4s3)c(=O)c2Cl)cc1`, with 25.1 µM (active); and `COc1ccc(-c2cc(-c3ccc(N)cc3)nc(N)c2C#N)cc1OC`, with “inactive”; and `CCCCn1c(NC(=O)c2ccco2)c(S(=O)(=O)c2ccc(C)cc2)c2nc3ccccc3nc21`, with “inactive”.
Then `Cc1cccc(NC(=O)CN(C)C(=O)Cc2ccc(-c3ccccc3)cc2)c1C`, with “inactive”.
Consider `O=C(/C=C/c1cn(CC(O)CN2CCCCCC2)c2ccccc12)c1ccc(Br)cc1` (centres undefined), for which the Potency result is “inactive”.
As for `COc1ccc(C2CC(c3cccc(Cl)c3)=NN2c2ccc(S(N)(=O)=O)cc2)cc1` (centres undefined), the Potency result is “inactive”.
As for `COc1ccccc1/C=C/CN1CCC(CO)(Cc2ccccc2)CC1`, the entry is “inactive”; as for `Cc1ccc(-c2nnc(Nc3cccc(O)c3)c3ccccc23)cc1S(=O)(=O)NCC1CCCO1` (centres undefined), 39.8 µM (active).
Then `Cc1c(Br)c(=O)oc2c(Br)c(O)c(O)cc12`, with “inactive”.
Then `O=C1c2cccc3c([N+](=O)[O-])ccc(c23)C(=O)N1c1ccccn1`, with “inactive”; and `Cc1ccc(-c2nn(-c3ccccc3)c3[nH]c(=O)c(CNCc4ccccc4)cc23)cc1`, with 39.8 µM (active); and `COc1ccc(CNC(=O)c2c(Nc3ccccc3C)sc(C(=O)c3ccccc3)c2N)cc1`, with 35.5 µM (active).
Take `O=C(COc1ccccc1Br)NCCC1=CCCCC1`: the Potency result is “inactive”.
Then `FC(F)(F)c1cc(CCN2C(S)=NC[C@@H]2Cc2ccccc2)cc(C(F)(F)F)c1`, with 39.8 µM (active).
Then `CC(C)(CNC(=O)c1ccc(S(=O)(=O)Nc2cccc(C(F)(F)F)c2)cc1)N1CCOCC1`, with “inactive”; and `CCNS(=O)(=O)c1ccc(CCC(=O)N2CCc3ccccc3C2)cc1`, with “inactive”; and `COc1cc2sc3cc(NCCCN4CCOCC4)ccc3c(=O)c2cc1OC`, with “inactive”.
As for `COc1ccc(Sc2ccc(-c3nc4cnccn4c3NC3CCCCC3)cc2OC)cc1`, the Potency result is “inactive”.
As for `O=C1/C(=C/c2cccc(F)c2)Oc2cc(O)ccc21`, the entry is “inactive”; as for `CCOC(=O)C1=NN(C(=O)c2ccc(OC)cc2)C(O)(c2ccc(Cl)cc2)C1` (centres undefined), “inactive”.
Then `C1=C/C(=N\C2CCCCC2)C=C2C1=NC13CCCCC1CC1=C(CCCC1)N23` (centres undefined), with 35.5 µM (active); and `C[C@H]1CCC[C@]2(C)C[C@H]3OC(=O)C(CN4CCCCCC4)[C@H]3C=C12` (some centres undefined), with 39.8 µM (active).
